The subject of experiment [1] is WaGa. The experiment in a line: qHTS assay to identify novel small-molecules to repurpose for Merkel cell carcinoma treatment (AID 1296009). Also: nearly all actives have a fitted effect of over 60% in size. The conditions noted are these: MCC and control cell lines, CellTiter-Glo viability, 72 h; series mostly up to 46 µM. The gist of the method:
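72 hr, 37 degree celsius; NPC 8-pt / MIPE 11-pt dose response; compound pinned in DMSO; CellTiter-Glo, 10 min RT, luminescence; normalized to no-cell and DMSO controls.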
(Quantitative high-throughput screening tests each substance at several concentrations.)

The subject of experiment [2] is C33A. Description: Primary qHTS to identify gynecologic anti-cancer compounds using libraries of approved drugs and bioactive compounds (AID 1345084). Also: nearly all actives have a fitted effect of over 55% in size. As to conditions: Gynecologic cancer cell panel viability, ATPlite luminescence, 48 h; series mostly up to 57.5 µM. The gist of the method:
(§1)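 ATP-based viability (ATPlite), 1,000 cells/well, 16 h pre-incubation, 48 h compound at 37 C, 5% CO2, 15 min RT before read.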

Experiment [3] has as its system CAOV3. The description is as above. As to conditions: Gynecologic cancer cell panel viability, ATPlite luminescence, 48 h; series mostly up to 57.5 µM. The gist of the method: as §1
On the technique in general: In ATP-based viability assays light output follows the ATP content of the culture.

The test system of experiment [4] is CASKI. Described as above. As to conditions: Gynecologic cancer cell panel viability, ATPlite luminescence, 48 h; series mostly up to 57.5 µM. The gist of the method:
as §1

The test system of experiment [5] is Es-2. Described as above. The conditions noted are these: Gynecologic cancer cell panel viability, ATPlite luminescence, 48 h; series mostly up to 57.5 µM. The gist of the method: as §1
Experiment [6] has as its system HeLa. The description is as above. As to conditions: Gynecologic cancer cell panel viability, ATPlite luminescence, 48 h; series mostly up to 57.5 µM. In a few lines:
as §1

In experiment [7] the test system is Hek293T. The description is as above. As to conditions: Gynecologic cancer cell panel viability, ATPlite luminescence, 48 h, control line for the selectivity index; series mostly up to 57.5 µM. The gist of the method: as §1
The test system of experiment [8] is JEG-3. The experiment is described as above. The conditions noted are these: Gynecologic cancer cell panel viability, ATPlite luminescence, 48 h; series mostly up to 57.5 µM. In a few lines: as §1
Experiment [9] concerns OV90. Described as above. As to conditions: Gynecologic cancer cell panel viability, ATPlite luminescence, 48 h; series mostly up to 57.5 µM. In a few lines: as §1
Experiment [10] relates to PA-1. The description is as above. The conditions noted are these: Gynecologic cancer cell panel viability, ATPlite luminescence, 48 h; series mostly up to 57.5 µM. In a few lines: as §1

We go through 15 compounds from PubChem BioAssay (NCATS).

Records with an inconclusive call do not appear. Values without a mark were called inactive. Active and inactive are the calls of the source. Calls follow the shape of the dose curve; as a rule, active = well fitted curve in the direction sought with a large enough effect; inconclusive = small, poorly fitted or top-dose-only effect, or another doubt; inactive = no such curve, though single readings can be large; an effect the other way counts as inactive or inconclusive.
% is scaled to controls: 0 for no effect and ±100 for the full control effect; potency is read from the fitted curve at half-maximal effect.

Regarding `Cn1c(CNc2ccc(C(=N)N)cc2)nc2cc(C(=O)N(CCC(=O)O)c3ccccn3)ccc21`, the Potency result in experiment [1], in experiment [2], in experiment [3], in experiment [4], in experiment [5] and in experiment [6] was “inactive” throughout. Moreover, the Potency result in [7], in experiment [8], in experiment [9] and in [10] was “inactive” throughout.
Regarding `Clc1cccc(-c2nnnn2Cc2cccnc2)c1Cl`, the Potency entry in experiment [1], in experiment [2], in [3], in experiment [4], in experiment [5] and in experiment [6] was “inactive” each time. Further, the Potency result in [7], in experiment [8], in [9] and in [10] was “inactive” each time.
Regarding `NC(=O)c1cccc2cn(-c3ccc([C@@H]4CCCNC4)cc3)nc12`, the Potency in experiment [1] was 10.5 µM (active). The Potency entry in experiment [2], in [3], in experiment [4], in [6], in experiment [7] and in [8] was “inactive” in each case. Also, the Potency entry in [9] is “inactive”.
For the compound `CCCNC(=O)Nc1ccc(Oc2ncnc3cc(OC)c(OC)cc23)cc1Cl`, the Potency entry in experiment [1], in experiment [2], in experiment [3], in experiment [4], in [5] and in experiment [6] was “inactive” in each case. In addition, the Potency result in experiment [7], in [8], in experiment [9] and in experiment [10] was “inactive” each time.
Regarding `CC1COC2(CCN(c3nc(=O)c4cc(C(F)(F)F)cc([N+](=O)[O-])c4s3)CC2)O1` (stereo not given), the Potency entry in experiment [1], in experiment [2], in [4], in experiment [5], in experiment [6] and in experiment [7] was “inactive” throughout. Besides, the Potency entry in experiment [8] and in experiment [10] was “inactive” each time.
Turning to `C1Cc2[nH]nc(-c3nn[nH]n3)c2C1`, the Potency entry in experiment [1], in [2], in experiment [4], in experiment [5], in experiment [6] and in experiment [7] was “inactive” throughout. The Potency result in experiment [8], in experiment [9] and in [10] was “inactive” each time.
Consider `COc1cccc(Nc2c(C(N)=O)cnc3c(C)cc(S(=O)(=O)c4cccc(C(=O)N(C)C)c4)cc23)c1`, for which the Potency entry in [1], in experiment [2], in experiment [4], in [5], in [6] and in experiment [7] was “inactive” throughout. The Potency entry in experiment [8], in experiment [9] and in experiment [10] was “inactive” each time.
On to `CS(=O)(=O)c1ccc(-c2cnc(N)c(C(=O)Nc3ccccc3)n2)cc1`, for which the Potency result in [1], in experiment [2], in experiment [3], in experiment [4], in experiment [6] and in [7] was “inactive” in each case. Moreover, the Potency entry in experiment [8] and in experiment [9] was “inactive” throughout.
As for `Cc1c(C)n(Cc2ccc(-c3ccccc3C(=O)O)cc2)c2ccc(C(=O)N[C@@H](C)c3ccc([N+](=O)[O-])cc3)cc12`, the Potency in experiment [1] is 0.469 µM (active). Further, the Potency entry in experiment [2], in experiment [4], in [5], in experiment [6], in [7] and in [8] was “inactive” each time. The Potency result in experiment [9] was “inactive”.
Take `CC(C)(C)c1cc(NC(=O)Nc2ccc(-c3cn4c(n3)sc3cc(OCCN5CCOCC5)ccc34)cc2)no1`: the Potency entry in [1], in [2], in experiment [4], in experiment [5], in experiment [6] and in [7] was “inactive” in each case. The Potency result in experiment [8], in experiment [9] and in experiment [10] was “inactive” each time.
With `CC(=O)c1c(C)c2cnc(Nc3ccc(N4CCNCC4)cn3)nc2n(C2CCCC2)c1=O`, the Potency entry in experiment [1] is “inactive”. In addition, the activity change, negative = cytotoxicity in experiment [2] was 9.39% [at 6.55 µM]; in experiment [4], 12% [at 6.55 µM]; in experiment [5], 0.0946% [at 6.55 µM]; in [6], -1.33% [at 6.55 µM]; in experiment [7], 25.4% [at 6.55 µM]; in experiment [8], -5.97% [at 6.55 µM]. Besides, the activity change, negative = cytotoxicity in [9] was 15% [at 6.55 µM]; in [10], -9.61% [at 6.55 µM].
In the case of `CCCCOc1c(C(=O)c2c(F)cc(C)cc2F)cnc2n[nH]cc12`, the Potency result in experiment [1], in experiment [2], in experiment [3], in experiment [4] and in experiment [8] was “inactive” throughout. Moreover, the results for the Potency in [6] and in [10] were 8.91 µM (active) and 7.94 µM (active), respectively.
For `C#Cc1cccc(Nc2ncnc3cc(OC)c(OCCCCCCC(=O)NO)cc23)c1`, the Potency was 0.105 µM (active) in experiment [1]; 3.55 µM (active) in [2]; 6.31 µM (active) in [4]; 10 µM (active) in experiment [5]; 6.31 µM (active) in experiment [6]; 10 µM (active) in [8]. In addition, the Potency in experiment [9] was 5.62 µM (active); in [10], 5.01 µM (active).
For the compound `Nc1ccccc1NC(=O)c1ccc(CNC(=O)OCc2cccnc2)cc1`, the Potency in experiment [1] is 0.296 µM (active); in experiment [2], 17.8 µM (active); in experiment [5] it was 11.2 µM (active); in experiment [6], 10 µM (active); in experiment [8], 15.8 µM (active); in [9] it was 0.631 µM (active). The Potency in [10] is 3.16 µM (active). The Potency result in experiment [3] and in experiment [4] was “inactive” throughout.
Turning to `CNC(=O)c1c(F)cccc1Nc1nc(Nc2cc3c(cc2OC)CCN3C(=O)CN(C)C)nc2[nH]ccc12`, the Potency in [1] is 18.7 µM (active). For the same compound, the Potency result in experiment [2], in experiment [4], in [5], in experiment [6], in experiment [7] and in experiment [8] was “inactive” throughout. Moreover, in [9], the Potency result was “inactive”.
